# Among all 69,000 compounds or so, about 8,600 (12%) showed an effect of 50% or more. Many of the other results were omitted from the sample, so strong results are more common in it than they were.
# System: Plasmodium berghei
# Experiment: Screen against P. berghei liver stage (PbLuc), transformed with Luciferase, at 10uM
# Format: functional, HepG2
# Conditions: tested at 10 uM
row,SMILES,INHIBITION [%]
1,O=C(CCc1cc2n(n1)CCNC2)NCCS(=O)(=O)N1CCCC1,-18.1
2,CCNC(=O)[C@@H]1C[C@H](N)CN1C(=O)c1cccc(CCC(C)(C)O)c1,17.5
3,Cc1cccc(CN2CCCC(c3nccs3)C2)n1 (centres undefined),43.6
4,Cc1nn2c(N3CCC(C(N)=O)CC3)cc(-c3ccccc3)nc2c1C,61.3
5,CCc1ccc(-c2cn3c(C(=O)NCC(C)C(=O)NC)csc3n2)cc1 (centres undefined),-147
6,COc1nc2c(cc1C(=O)N1CCCCC1c1ccccn1)CCC2 (centres undefined),-34.4
7,O=C(NCC(F)(F)F)c1ccncc1,-6.67
8,CCNC(=O)[C@@H]1C[C@H](N)CN1C(=O)Cc1cc(C)ccc1C,-1.91
9,COc1ncnc2c1CCN(C(=O)NCc1cccc(F)c1)CC2,17.2
10,CCOC(=O)CN(CC(F)(F)F)C(=O)c1nc(C)n2ccccc12,22.3
11,NC(=O)C1CCN(CCc2ccc(NC(=O)C3CC3)cc2)CC1,45.05
12,c1cnn(Cc2nnc3n2CCCN(c2nccs2)C3)c1,53.9
13,CNC(=O)CN1CCOCC2(CN(CCC(F)(F)F)CCO2)C1 (centres undefined),43.9
14,Cc1ccsc1C(=O)N1Cc2ccccc2C2(CCN(C)CC2)C1,53.5
15,CN1CCN(Cc2ccc(-c3ccc(-c4ccn[nH]4)cc3)nc2)CC1,54.9
16,COc1cccc(CN(C)C(=O)CN2CC(n3nc(C)cc3C)C2)c1,53.7
17,CN(CCNC(=O)c1cnc(-c2ccncc2)nc1)S(C)(=O)=O,25.1
18,Cc1cc(C2CCC2)nc(N2CCC3(CCNC(=O)CC3)CC2)n1,-32.5
19,O=C1CC(c2ccc(C(=O)O)cc2)c2cnn(Cc3ccco3)c2N1 (centres undefined),-8.04
20,c1ccc2c(Cc3nnc([C@H]4CCN(C5CCC5)C4)o3)c[nH]c2c1,-4.88
21,CC1(C)CN(Cc2ccncc2)CCS1(=O)=O,21.9
22,CC(C)(CNCc1ccc(OCc2cscn2)cc1)C(N)=O,-47
23,N#Cc1csc(CNCCOc2ncccc2Cl)c1,-23.2

row,SMILES,INHIBITION [%]
1,CNC(=O)[C@H]1C[C@H]2OCC[C@H]2N(CC2CCOCC2)C1,10.5
2,COc1cccc2c1OCC(CNC(=O)CSc1ccccn1)C2 (centres undefined),-52.3
3,Nc1nccc(C2CCN(c3cnccn3)C2)n1 (centres undefined),30.5
4,COCCC(C)NCc1ccccc1-n1ccnc1 (centres undefined),15.2
5,CC1CN(C)CCN1C(=O)COc1cccc(Oc2ccccn2)c1 (centres undefined),61.2
6,CCc1nnc2n1CCN(C(=O)c1cc3ccccc3[nH]1)C2,18.2
7,COc1cccc(CNCc2ccnc(N3CCOCC3)c2)c1OC,50.5
8,O=C(c1cc2c(Cl)cccc2[nH]1)N1CCN(CCc2ccccn2)CC1,56.3
9,O=C(c1cscn1)N1C[C@H]2CN(Cc3nccs3)C[C@H]2C1,62.5
10,COc1cc(CNCc2ccnc(N3CCCCC3)c2)cc(OC)c1,80.9
11,c1cc(NCc2ccncc2)nc(C2CCCNC2)c1 (centres undefined),18.4
12,Cc1nc(-c2ccc(F)cc2)cc(C2CCNCC2)n1,54.5
13,CN(Cc1ccsc1)C(=O)Nc1ccc(S(C)(=O)=O)cc1,31.8
14,CN(Cc1ccco1)C[C@H]1OC[C@@H]2CCN(Cc3ccsc3)C[C@@H]21,62.4
15,Cc1cc(C)n(C2=NC(NCCC(C)C)c3c(sc4c3CCCC4)N2)n1 (centres undefined),90.5
16,COc1ccc(OCc2nc(C(=O)N3CC(O)C3)co2)cc1,33.5
17,COc1ccc(OC2CCN(C(=O)CCc3nc(Cl)n[nH]3)CC2)cc1,28.4
18,O=C(c1ccoc1)N1CCc2c(COCC3CC3)cncc2C1,64.9
19,O=C(NC[C@H]1OC[C@@H](NC2CCC(F)(F)CC2)[C@@H]1O)Nc1ccccc1,25.3
20,Cn1ncc2c(N3CCC(CC(=O)N4CCCC4)CC3)ncnc21,11.9
21,Cn1nc(C2CN(C(=O)c3ccncc3)C2)c2nccnc21,22
22,CSc1ccc(C(=O)N2C[C@@H]3CC[C@H]2CN(Cc2ccccc2)C3)cc1,39.1
23,CCCN(CCC)C(=O)c1sc(C)nc1C,-3.14

row,SMILES,INHIBITION [%]
1,O=C(CC1CCC2(CC1)CCN(Cc1cccnc1)CC2)N1CC=CC1,-4.32
2,CCn1cnnc1C1CCN(C(=O)c2cc3c(s2)CCOC3)CC1,-9.37
3,CCOCC(=O)NCC1Cn2nnc(-c3cccc(F)c3)c2CO1 (centres undefined),38.5
4,Cc1ccc(F)c(NS(=O)(=O)c2cc3c(c(C(=O)O)c2)OCCO3)c1,14.1
5,COc1ccc(CNC2CCC3(CCC(=O)N3)CC2)cc1 (centres undefined),19.8
6,Cc1cc2n(n1)CC(CNCc1cnn(-c3ccccc3)c1)CN2 (centres undefined),15.5
7,Cc1n[nH]c(C)c1CCN(C)C(=O)C(c1cccnc1)N1CCOCC1 (centres undefined),-12.5
8,CCn1nc(C)c(CCNC(=O)C2CCCN(C(C)=O)C2)c1C (centres undefined),-20.2
9,CC(C)Nc1cc(N2CCN(Cc3ccccc3)C(CCO)C2)ncn1 (centres undefined),9.06
10,COCC(=O)N1CCC2(CC1)CC(COC)N(c1ncccn1)C2 (centres undefined),-6.23
11,COc1c(CNC2CCCc3ccccc32)c(C)nn1C (centres undefined),37.9
12,CS(=O)(=O)N1CCC2(CCCN(c3ncc(F)cn3)C2)C1 (centres undefined),28.2
13,Cc1csc(C2CCCN(C(=O)c3c[nH]c(C)n3)C2)n1 (centres undefined),24
14,CC(NCc1cccc(S(=O)(=O)N(C)C)c1)c1cccnc1 (centres undefined),21.9
15,CC(C)C(=O)N1CCC2(COCc3cnc(-c4cccnc4)nc32)C1 (centres undefined),17.7
16,O=C(CCOCC(F)(F)F)N1CCCC(n2ccnc2)C1 (centres undefined),-63.3
17,O=C(c1cc(-c2cccs2)cs1)N1CCOCC1,-132
18,CCN(CC)CC1CN(Cc2ccco2)Cc2nccn2C1 (centres undefined),-33.9
19,CC(Cn1cccn1)NC(=O)N1CCN(Cc2cccnc2)CC1 (centres undefined),74.6
20,CC(C)N1CCC2(CC1)CC(=O)N(Cc1cc(F)cc(F)c1)C2,35.1
21,Cc1ccc(OCCN(C)Cc2nc3c(cnn3C)c(=O)[nH]2)cc1,23.7
22,CC(C)Cc1cc(C(=O)NCC2CCCN(Cc3ccco3)C2)on1 (centres undefined),-63.8
23,Cc1ccc(N(CCC#N)C(=O)CCc2cccnc2)cc1C,11.9

row,SMILES,INHIBITION [%]
1,CCn1c(CC2CCNCC2)nn(Cc2ccc(C(=O)NC)o2)c1=O,44.8
2,COc1cccc(Cn2ncnc2COC(C)C)c1,-16.1
3,Cc1cc(C(F)(F)F)nc(CCNC(C)Cn2cncn2)n1 (centres undefined),8.86
4,C[C@H]1CN2C[C@H](O)CC2CN1Cc1ccc2nccnc2c1 (some centres undefined),17.4
5,O=C(NCC1CC1)c1nc(COc2ccc3c(c2)OCO3)no1,-12.6
6,Cc1nc(CN2CCO[C@@H]3CN(Cc4cccs4)C[C@@H]3C2)cs1,37.3
7,COc1cccc(N2CCN(C(=O)CN(C)c3cnccn3)CC2)c1,35.4
8,CNC(=O)C1CCC(NC(=O)c2cc(C3CC3)n(C(C)(C)C)n2)CC1 (centres undefined),15.4
9,Cc1c(CN2CCCC(C(=O)c3ccccc3)C2)cc(C#N)n1C (centres undefined),7.97
10,CCN(CC)S(=O)(=O)c1cnccc1N1CCN(C(C)C)CC1,-26.8
11,COCCN1C[C@@H]2[C@@H](OC)CCN(Cc3ccc(C)o3)[C@@H]2C1,15.4
12,O=C(Nc1ccc(F)cc1)C(c1ccccc1)N1CCOCC1 (centres undefined),-3.94
13,CC(C)NC(=O)N1Cc2nccn2CC(COc2cccnc2)C1 (centres undefined),22.4
14,O=C(NCCCn1cccn1)c1nnc2ccccc2n1,37.9
15,CCC1CCCN(C(=O)NCc2cccnc2-n2cccn2)C1 (centres undefined),33.8
16,CNS(=O)(=O)c1cccc(C(C)NCc2ccco2)c1 (centres undefined),55.1
17,c1cnnc(N2CCCC2CNc2ncnc3ccccc23)c1 (centres undefined),64.7
18,COc1ccc(C(=O)NC2CC2)c(OC2CCN(CC3CC3)CC2)c1,26.7
19,COc1ncccc1CN1C[C@@H]2C[C@@H](C(=O)NCC3CC3)N(C)[C@@H]2C1,27.2
20,Cc1ccc(C)c(-n2nnnc2SCN2CCCCC2=O)c1,13.7
21,O=C(O)[C@H]1OCC(=O)N(Cc2cccc(Cl)c2)[C@@H]1c1ccccc1,22
22,CC(C)c1nc2n(n1)CC(NCc1ncc(C(C)(C)C)o1)CC2 (centres undefined),-33.9
23,CCc1cccc(N2CCC(NC(=O)C3CCCO3)CC2)c1 (centres undefined),48.2

row,SMILES,INHIBITION [%]
1,O=C(NC1CC1)N1CCOCC2(CCN(Cc3cccs3)C2)C1 (centres undefined),-0.371
2,O=C(c1cnc2ccccn12)N1CCCC(c2ccn[nH]2)C1 (centres undefined),-0.71
3,CCC1CC(=O)NCc2nc3sc(C)cn3c21 (centres undefined),53.3
4,Cc1ccc(C2CCCCCN2CCNS(C)(=O)=O)o1 (centres undefined),39.4
5,CS(=O)(=O)N1CCOCC2(CN(Cc3nccs3)CCO2)C1 (centres undefined),45.2
6,Cc1nn(C)c(N2CCOCC2)c1CNCc1ccoc1C,-29.8
7,Cc1cccc2cc(CN3CCCN4CCC[C@H]4C3)c(=O)[nH]c12,34.9
8,O=C(NCC1CCC2(CC1)OCCO2)c1cccc(-n2cccn2)c1,30.2
9,O=C(COC1CCCC1)Nc1ncn(CC(=O)N2CCCCCC2)n1,8.75
10,Cn1ncc(NCc2cccc(F)c2)c(Cl)c1=O,-5.25
11,Clc1ccc(-n2cc(CNC3CCc4ncnn4C3)cn2)cc1 (centres undefined),51.3
12,Cc1nc(CN2CC[C@H](OCC3CC3)[C@@H]2Cc2cccnc2)cs1,-3.33
13,CC(C)Nc1nc2c(c(N(C)C)n1)CCN(C(=O)c1cc[nH]n1)CC2,50.7
14,COCCN(CCOC)C(=O)c1c[nH]nc1-c1cccc(F)c1,-3.24
15,c1ccc(-c2cc(CN3CCc4cncnc4C3)on2)cc1,-28
16,Cc1cc(C(=O)N2CC(O)CO2)c2ccc(C)c(C)c2n1 (centres undefined),15
17,Cc1noc(C)c1CC(=O)NCCN1CCN(S(C)(=O)=O)CC1,-47.8
18,CCSc1cncc(NCc2ccc(N3CCNC(=O)C3)cc2)n1,82.2
19,Cc1nc(C)n(CC2CCCN2Cc2cc(-c3cccs3)on2)n1 (centres undefined),40.65
20,O=C(c1cc(C2CC2)[nH]n1)N1CCN(Cc2ccc3c(c2)OCO3)CC1,9.54
21,CN(C)CCC(Nc1nc(N)nc2c1CCNCC2)c1ccccc1 (centres undefined),68.5
22,Cc1ccc(-n2ncc(C(=O)NC3CCCCC3)c2N)cc1,66.5

# From ChEMBL document CHEMBL4513216, “Probing the Open Global Health Chemical Diversity Library for Multistage-Active Starting Points for Next-Generation Antimalarials” (ACS Infect Dis, 2020)
